The source of these data is ChEMBL document CHEMBL2218924, “A broad activity screen in support of a chemogenomic map for kinase signalling research and drug discovery” (Biochem J, 2013).

For test [1], the target named is T1, Dual specificity mitogen-activated protein kinase kinase 6 (Homo sapiens) (UniProt P52564).
T1 sequence (whole entry): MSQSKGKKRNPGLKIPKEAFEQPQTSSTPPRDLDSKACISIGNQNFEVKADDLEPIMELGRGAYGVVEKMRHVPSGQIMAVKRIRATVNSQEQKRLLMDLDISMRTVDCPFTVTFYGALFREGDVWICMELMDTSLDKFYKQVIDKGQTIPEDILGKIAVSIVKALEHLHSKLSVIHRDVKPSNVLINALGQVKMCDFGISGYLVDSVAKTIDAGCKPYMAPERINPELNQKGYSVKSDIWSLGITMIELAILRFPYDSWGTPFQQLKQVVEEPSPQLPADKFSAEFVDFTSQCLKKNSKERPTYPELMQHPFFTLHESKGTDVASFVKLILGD
The note with it: at 1 µM.

Test [2] concerns the target T1, Dual specificity mitogen-activated protein kinase kinase 6 (Homo sapiens). Conditions: at 10 µM.
Test [3] has as its target T2, Dual specificity mitogen-activated protein kinase kinase 7 (Homo sapiens) (UniProt O14733).
T2 sequence (whole entry): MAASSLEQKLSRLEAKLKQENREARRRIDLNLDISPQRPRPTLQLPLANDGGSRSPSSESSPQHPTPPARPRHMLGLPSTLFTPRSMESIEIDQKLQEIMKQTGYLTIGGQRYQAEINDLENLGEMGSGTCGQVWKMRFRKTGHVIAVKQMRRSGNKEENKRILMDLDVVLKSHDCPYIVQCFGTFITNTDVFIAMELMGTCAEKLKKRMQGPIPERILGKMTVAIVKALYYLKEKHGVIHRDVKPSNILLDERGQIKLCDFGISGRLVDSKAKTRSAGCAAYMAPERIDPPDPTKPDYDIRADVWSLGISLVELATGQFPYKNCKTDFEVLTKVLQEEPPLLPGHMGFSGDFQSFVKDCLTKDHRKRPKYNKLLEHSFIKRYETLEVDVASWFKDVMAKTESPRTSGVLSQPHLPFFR
Conditions: at 1 µM.

The target in test [4] is T2, Dual specificity mitogen-activated protein kinase kinase 7 (Homo sapiens). Conditions: at 10 µM.
Test [5] has as its target Myosin light chain kinase, smooth muscle (Homo sapiens) (UniProt Q15746). The note with it: at 1 µM.
Test [6] shares this target. The note with it: at 10 µM.
Test [7] addresses Mitogen-activated protein kinase kinase kinase 9 (Homo sapiens) (UniProt P80192). Conditions: at 1 µM.
Test [8] shares this target. Conditions: at 10 µM.
Test [9] deals with Serine/threonine-protein kinase MRCK alpha (Homo sapiens) (UniProt Q5VT25). Conditions: at 1 µM.
For test [10] the target is unchanged. Conditions: at 10 µM.
Test [11] deals with Ribosomal protein S6 kinase alpha-5 (Homo sapiens) (UniProt O75582). The note with it: at 1 µM.
Test [12] shares this target. The note with it: at 10 µM.
For test [13], the target named is Ribosomal protein S6 kinase alpha-4 (Homo sapiens) (UniProt O75676). Conditions: at 1 µM.
The target is the same in test [14]. The note with it: at 10 µM.
Test [15] has as its target SRSF protein kinase 3 (Homo sapiens) (UniProt Q9UPE1). The note with it: at 1 µM.
The target is the same in test [16]. The note with it: at 10 µM.
Test [17] deals with Serine/threonine-protein kinase MRCK beta (Homo sapiens) (UniProt Q9Y5S2). Conditions: at 1 µM.
The target is the same in test [18]. Conditions: at 10 µM.
For test [19], the target named is T3, Serine/threonine-protein kinase 4 (Homo sapiens) (UniProt Q13043).
T3 sequence (whole entry): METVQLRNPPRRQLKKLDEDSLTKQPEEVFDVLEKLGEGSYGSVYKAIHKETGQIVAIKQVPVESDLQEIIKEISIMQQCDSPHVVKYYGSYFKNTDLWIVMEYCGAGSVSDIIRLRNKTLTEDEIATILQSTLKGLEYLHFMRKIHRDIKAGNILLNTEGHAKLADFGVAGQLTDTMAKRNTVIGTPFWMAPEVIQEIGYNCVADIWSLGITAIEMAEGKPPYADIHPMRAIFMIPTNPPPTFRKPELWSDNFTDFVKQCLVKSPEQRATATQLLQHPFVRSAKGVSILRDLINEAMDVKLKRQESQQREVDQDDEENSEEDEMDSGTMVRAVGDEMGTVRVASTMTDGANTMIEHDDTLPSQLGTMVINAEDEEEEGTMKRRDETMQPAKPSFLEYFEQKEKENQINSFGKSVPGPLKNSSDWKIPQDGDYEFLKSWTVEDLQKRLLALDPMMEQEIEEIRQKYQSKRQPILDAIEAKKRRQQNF
The note with it: at 1 µM.

Test [20] has as its target T3, Serine/threonine-protein kinase 4 (Homo sapiens). The note with it: at 10 µM.

Sequence of Ribosomal protein S6 kinase alpha-4 (Homo sapiens) (O75676 whole entry, looked up): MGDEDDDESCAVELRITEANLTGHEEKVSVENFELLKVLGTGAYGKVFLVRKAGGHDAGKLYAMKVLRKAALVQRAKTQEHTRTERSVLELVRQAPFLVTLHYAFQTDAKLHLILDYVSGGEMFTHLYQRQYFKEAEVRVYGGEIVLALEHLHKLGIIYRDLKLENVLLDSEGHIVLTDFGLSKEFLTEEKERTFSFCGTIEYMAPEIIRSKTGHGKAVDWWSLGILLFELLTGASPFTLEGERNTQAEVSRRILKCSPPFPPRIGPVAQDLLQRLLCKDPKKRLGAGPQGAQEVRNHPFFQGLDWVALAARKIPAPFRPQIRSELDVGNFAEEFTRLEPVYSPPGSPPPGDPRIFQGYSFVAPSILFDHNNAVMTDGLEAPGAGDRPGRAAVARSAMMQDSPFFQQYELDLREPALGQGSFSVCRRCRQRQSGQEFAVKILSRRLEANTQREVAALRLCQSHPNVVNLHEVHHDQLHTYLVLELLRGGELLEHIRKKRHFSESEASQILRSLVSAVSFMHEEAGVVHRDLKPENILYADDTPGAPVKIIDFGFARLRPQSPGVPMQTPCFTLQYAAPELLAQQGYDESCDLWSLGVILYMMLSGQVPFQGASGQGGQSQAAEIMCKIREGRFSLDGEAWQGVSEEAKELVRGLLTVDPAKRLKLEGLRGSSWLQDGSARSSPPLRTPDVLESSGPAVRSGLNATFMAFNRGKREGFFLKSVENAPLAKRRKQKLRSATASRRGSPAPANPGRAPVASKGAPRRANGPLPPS
Sequence of Ribosomal protein S6 kinase alpha-5 (Homo sapiens) (O75582 whole entry, looked up): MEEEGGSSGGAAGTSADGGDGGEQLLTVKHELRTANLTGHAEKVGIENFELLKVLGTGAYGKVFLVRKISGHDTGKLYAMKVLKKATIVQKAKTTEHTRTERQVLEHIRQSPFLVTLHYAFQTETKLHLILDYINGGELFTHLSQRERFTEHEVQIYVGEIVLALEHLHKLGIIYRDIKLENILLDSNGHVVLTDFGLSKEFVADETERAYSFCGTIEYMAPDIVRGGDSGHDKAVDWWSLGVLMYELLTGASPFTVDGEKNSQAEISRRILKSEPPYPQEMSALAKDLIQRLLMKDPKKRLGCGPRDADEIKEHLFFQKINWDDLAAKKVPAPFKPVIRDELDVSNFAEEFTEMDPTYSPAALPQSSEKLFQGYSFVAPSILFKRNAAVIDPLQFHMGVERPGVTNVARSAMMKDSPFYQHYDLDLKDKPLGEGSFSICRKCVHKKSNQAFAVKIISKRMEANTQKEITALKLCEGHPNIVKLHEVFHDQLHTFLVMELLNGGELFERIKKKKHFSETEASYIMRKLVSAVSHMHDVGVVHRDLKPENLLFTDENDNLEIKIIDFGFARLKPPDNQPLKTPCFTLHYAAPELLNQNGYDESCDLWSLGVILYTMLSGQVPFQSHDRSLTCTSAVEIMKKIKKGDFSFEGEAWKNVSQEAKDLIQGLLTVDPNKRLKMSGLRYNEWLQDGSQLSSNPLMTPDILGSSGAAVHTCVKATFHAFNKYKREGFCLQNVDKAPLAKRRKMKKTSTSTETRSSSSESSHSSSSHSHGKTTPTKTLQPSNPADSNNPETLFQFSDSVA
Sequence of Serine/threonine-protein kinase MRCK alpha (Homo sapiens) (Q5VT25 whole entry): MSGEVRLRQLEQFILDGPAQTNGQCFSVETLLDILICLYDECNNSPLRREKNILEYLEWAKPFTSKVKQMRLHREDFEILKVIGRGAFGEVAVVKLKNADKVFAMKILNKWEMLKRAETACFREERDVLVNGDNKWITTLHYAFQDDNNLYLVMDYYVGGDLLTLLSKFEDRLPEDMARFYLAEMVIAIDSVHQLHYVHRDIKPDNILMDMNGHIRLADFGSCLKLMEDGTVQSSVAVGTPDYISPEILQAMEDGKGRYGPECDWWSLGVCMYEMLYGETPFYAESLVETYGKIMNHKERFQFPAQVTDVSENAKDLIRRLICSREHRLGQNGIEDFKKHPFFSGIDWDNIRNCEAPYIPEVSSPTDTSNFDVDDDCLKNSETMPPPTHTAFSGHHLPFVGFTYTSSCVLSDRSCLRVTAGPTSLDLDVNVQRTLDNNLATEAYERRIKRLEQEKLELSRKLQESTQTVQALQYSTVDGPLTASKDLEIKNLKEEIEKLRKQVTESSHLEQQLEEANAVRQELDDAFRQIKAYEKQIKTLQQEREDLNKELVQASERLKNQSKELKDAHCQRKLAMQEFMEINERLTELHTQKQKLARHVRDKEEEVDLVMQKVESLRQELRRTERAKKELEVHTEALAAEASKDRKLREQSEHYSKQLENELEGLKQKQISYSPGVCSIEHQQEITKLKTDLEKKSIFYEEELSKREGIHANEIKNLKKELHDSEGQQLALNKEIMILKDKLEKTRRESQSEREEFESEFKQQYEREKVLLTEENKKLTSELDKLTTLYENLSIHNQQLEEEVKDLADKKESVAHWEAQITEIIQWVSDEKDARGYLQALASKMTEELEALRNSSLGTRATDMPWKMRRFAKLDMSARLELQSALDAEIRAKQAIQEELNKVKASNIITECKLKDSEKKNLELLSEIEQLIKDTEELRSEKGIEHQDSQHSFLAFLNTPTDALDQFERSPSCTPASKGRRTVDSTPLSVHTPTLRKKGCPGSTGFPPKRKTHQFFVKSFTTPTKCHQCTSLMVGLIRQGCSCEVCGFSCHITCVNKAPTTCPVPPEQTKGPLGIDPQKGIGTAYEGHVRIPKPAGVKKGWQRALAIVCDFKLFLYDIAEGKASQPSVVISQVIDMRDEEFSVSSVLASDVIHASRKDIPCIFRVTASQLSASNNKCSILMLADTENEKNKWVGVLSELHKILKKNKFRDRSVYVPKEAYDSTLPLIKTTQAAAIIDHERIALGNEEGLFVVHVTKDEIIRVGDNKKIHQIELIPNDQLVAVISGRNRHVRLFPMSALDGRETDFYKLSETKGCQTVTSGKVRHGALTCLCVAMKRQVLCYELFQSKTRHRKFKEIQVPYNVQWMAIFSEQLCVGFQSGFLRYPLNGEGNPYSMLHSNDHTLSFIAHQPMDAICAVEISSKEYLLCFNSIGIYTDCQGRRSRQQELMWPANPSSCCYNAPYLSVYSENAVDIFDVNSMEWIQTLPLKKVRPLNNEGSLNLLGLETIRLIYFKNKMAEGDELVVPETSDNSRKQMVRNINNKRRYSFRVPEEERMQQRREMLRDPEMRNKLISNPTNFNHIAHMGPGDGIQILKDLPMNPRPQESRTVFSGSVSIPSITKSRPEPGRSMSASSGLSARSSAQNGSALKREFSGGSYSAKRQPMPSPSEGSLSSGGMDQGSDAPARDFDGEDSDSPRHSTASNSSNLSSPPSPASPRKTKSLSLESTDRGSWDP
Sequence of Serine/threonine-protein kinase MRCK beta (Homo sapiens) (Q9Y5S2 whole entry): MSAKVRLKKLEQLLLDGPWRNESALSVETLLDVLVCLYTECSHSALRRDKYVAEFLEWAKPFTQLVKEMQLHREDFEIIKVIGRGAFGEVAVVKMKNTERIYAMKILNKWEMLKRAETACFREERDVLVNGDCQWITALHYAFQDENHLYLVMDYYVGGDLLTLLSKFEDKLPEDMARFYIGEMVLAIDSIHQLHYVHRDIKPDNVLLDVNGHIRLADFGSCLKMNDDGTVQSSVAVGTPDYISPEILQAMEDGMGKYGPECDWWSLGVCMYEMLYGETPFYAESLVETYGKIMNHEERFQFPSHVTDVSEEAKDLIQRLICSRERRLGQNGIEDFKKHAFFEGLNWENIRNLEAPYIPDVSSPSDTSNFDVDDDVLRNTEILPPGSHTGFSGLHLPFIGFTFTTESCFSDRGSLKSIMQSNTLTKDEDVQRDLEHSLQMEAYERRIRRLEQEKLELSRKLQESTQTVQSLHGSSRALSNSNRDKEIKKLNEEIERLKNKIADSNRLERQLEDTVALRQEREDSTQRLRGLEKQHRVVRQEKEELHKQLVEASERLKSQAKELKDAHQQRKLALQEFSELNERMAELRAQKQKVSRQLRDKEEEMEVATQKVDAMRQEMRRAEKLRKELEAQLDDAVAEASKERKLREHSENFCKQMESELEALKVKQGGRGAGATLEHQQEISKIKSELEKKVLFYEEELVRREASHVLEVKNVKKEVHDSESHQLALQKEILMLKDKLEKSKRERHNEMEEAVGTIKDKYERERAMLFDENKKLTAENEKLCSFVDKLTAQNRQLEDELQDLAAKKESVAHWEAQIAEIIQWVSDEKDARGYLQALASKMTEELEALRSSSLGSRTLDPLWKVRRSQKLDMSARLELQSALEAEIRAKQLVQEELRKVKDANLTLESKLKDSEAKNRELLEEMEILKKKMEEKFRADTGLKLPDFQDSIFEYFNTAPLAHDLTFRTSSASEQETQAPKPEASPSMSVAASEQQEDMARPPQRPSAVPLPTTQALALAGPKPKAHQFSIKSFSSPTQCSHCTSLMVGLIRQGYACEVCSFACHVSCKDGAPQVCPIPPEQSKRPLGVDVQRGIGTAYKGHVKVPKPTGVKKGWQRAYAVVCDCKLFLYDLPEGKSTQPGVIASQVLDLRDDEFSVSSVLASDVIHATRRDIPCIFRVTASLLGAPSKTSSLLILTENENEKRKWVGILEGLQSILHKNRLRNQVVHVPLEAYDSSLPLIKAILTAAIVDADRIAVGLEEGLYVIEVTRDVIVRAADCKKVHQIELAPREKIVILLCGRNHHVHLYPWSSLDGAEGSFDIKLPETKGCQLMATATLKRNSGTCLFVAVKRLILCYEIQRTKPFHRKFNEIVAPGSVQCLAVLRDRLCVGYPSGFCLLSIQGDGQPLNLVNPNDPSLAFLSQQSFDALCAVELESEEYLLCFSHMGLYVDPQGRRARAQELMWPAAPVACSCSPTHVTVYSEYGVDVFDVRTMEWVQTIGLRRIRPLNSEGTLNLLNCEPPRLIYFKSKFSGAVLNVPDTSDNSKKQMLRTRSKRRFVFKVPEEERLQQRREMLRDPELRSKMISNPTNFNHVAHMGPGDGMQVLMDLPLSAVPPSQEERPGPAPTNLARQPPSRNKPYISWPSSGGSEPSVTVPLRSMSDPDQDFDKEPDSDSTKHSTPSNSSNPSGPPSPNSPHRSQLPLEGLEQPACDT

For `NCCNc1ncc(C(N)=O)c(Nc2cccc(C(F)(F)F)c2)n1`, the residual activity in [1] is 18%; in [2] it was 6%; in test [3] it was 73%; in test [4], 38%; in [5] it was 67%; in test [6], 55%. For the same molecule, the residual activity in [7] was 30%; in test [8] it was 4%; in test [9] it was 104%; in test [10], 105%; in test [11], 112%; in test [12], 77%. Besides, the residual activity amounted to 81% in [13], 81% in test [14], 108% in test [15] and 75% in test [16].
In the case of `Cn1c2ccccc2c2c3c(c4c5ccccc5n(CCC#N)c4c21)CNC3=O`, the residual activity was 0% in test [1]; 1% in test [2]; 52% in test [3]; 34% in test [4]; 16% in [5]; 11% in test [6]. The residual activity in [7] was determined as 2%; in test [8], 2%; in [10], 79%; in test [17], 74%; in [18], 64%; in [11], 3%. The residual activity in test [12] stood at 2%; in test [13], 2%; in test [14], 5%; in test [19] it was 1%; in [20], 2%.
Regarding `COc1ccc(COc2ccc(Cc3cnc(N)nc3N)cc2OC)cc1`, the residual activity in test [1] stood at 78%; in [2], 80%; in test [3], 113%; in test [4] it was 80%; in test [11], 131%; in test [12], 109%. The residual activity is 111% in [15], 82% in [16] and 77% in test [20].
For the molecule `N#C/C(=C\c1ccc(O)c(O)c1)C(=O)NCc1ccccc1`, the residual activity turned out to be 89% in test [1]; 101% in [2]; 83% in test [3]; 68% in test [4]; 101% in test [5]; 100% in test [6]. The residual activity in test [10] worked out at 87%; in test [17], 87%; in [18] it was 82%; in test [12] it was 57%; in test [13] it was 86%; in test [14], 74%. The residual activity in test [16] amounted to 88%.
As for `NC(=O)c1ccc(-c2nc(-c3ccc4c(c3)OCCO4)c(-c3ccccn3)[nH]2)cc1`, the residual activity in [1] stood at 97%; in [2], 58%; in test [3], 91%; in test [4] it was 95%; in [7], 94%; in test [8] it was 79%. The residual activity in test [17] was 95%; in test [18], 92%; in test [11], 120%; in test [12] it was 124%; in test [19], 90%; in test [20] it was 118%.
For the molecule `CC(C)[C@H](CO)Nc1nc(Nc2cc(N)cc(Cl)c2)c2ncn(C(C)C)c2n1`, the residual activity stood at 93% in test [1]; 78% in test [2]; 95% in test [3]; 82% in test [5]; 29% in [6]; 122% in test [9]. Moreover, the residual activity was found to be 100% in [17]; 90% in test [18]; 118% in test [11]; 76% in test [12]; 51% in test [14]; 40% in [15]. Further, the residual activity is 12% in test [16], 82% in test [19] and 47% in [20].
In the case of `CC(C)(C)n1nc(Cc2cccc3ccccc23)c2c(N)ncnc21`, the residual activity came to 57% in [1]; 38% in test [2]; 98% in test [3]; 94% in [4]; 73% in test [5]; 87% in test [6]. Also, the residual activity in test [7] stood at 68%; in test [8], 18%; in test [9] it was 95%; in [10] it was 119%; in test [17] it was 99%; in [18] it was 86%. The residual activity in test [11] is 120%; in test [12], 93%; in test [13], 95%; in test [15], 116%; in [16] it was 80%; in test [19] it was 90%. Further, the residual activity in test [20] worked out at 58%.
On to `Nc1n[nH]c2nc3ccccc3nc12`, for which the residual activity in test [1] worked out at 95%; in test [2], 84%; in [3], 88%; in [4], 81%; in test [5] it was 95%; in test [6], 69%. Besides, the residual activity in [7] stood at 82%; in test [8] it was 41%; in [17], 86%; in test [18], 92%; in test [12], 86%; in test [19], 76%. In addition, the residual activity in test [20] was 94%.
As to `O=c1cc(N2CCOCC2)oc2c1ccc1ccccc12`, the residual activity in [1] was 92%; in [2] it was 86%; in test [3], 102%; in test [4], 94%; in test [5] it was 92%; in test [6], 77%. In addition, the residual activity in test [7] stood at 96%; in test [8], 101%; in [9] it was 105%; in test [10], 99%; in test [17], 95%; in test [18], 78%. In addition, the residual activity in test [11] worked out at 125%; in [12], 103%; in test [14] it was 105%; in [16], 70%; in test [19], 91%; in [20], 97%.
For the molecule `O=C(NC(NC(=S)Nc1ccc(F)c([N+](=O)[O-])c1)C(Cl)(Cl)Cl)C(c1ccccc1)c1ccccc1` (centres undefined), the residual activity in test [1] is 135%; in test [2], 80%; in [4] it was 96%; in test [5], 103%; in [6], 79%; in [7] it was 102%. The residual activity in [8] is 103%; in test [17], 97%; in [18] it was 87%; in test [13] it was 95%; in test [14], 94%; in test [15], 98%. The residual activity in test [19] amounted to 92%.
In the case of `CCN(CC)CCNC(=O)c1c(C)[nH]c(/C=C2\C(=O)Nc3ccc(Cl)cc32)c1C`, the residual activity in [1] was 66%; in test [2], 46%; in test [4], 81%; in test [5] it was 9%; in [6] it was 3%; in test [7] it was 24%. Also, the residual activity worked out at 4% in test [8]; 80% in test [11]; 31% in test [12]; 42% in [13]; 15% in test [14]; 98% in test [15]. The residual activity in test [16] was 61%; in test [19], 12%; in [20], 5%.
On to `c1ccc(-c2cnc(Nc3ccc(OCCN4CCCC4)cc3)s2)cc1`, for which the residual activity in [1] came out at 77%; in [2], 72%; in test [5], 76%; in test [6] it was 58%; in test [7] it was 74%; in [8], 22%. Besides, the residual activity stood at 107% in test [9]; 106% in test [10]; 106% in test [17]; 109% in [18]; 128% in [11]; 106% in test [12]. The figures for the residual activity in test [15] and in [16] were 108% and 78%, respectively.
Turning to `O=C(CCCc1ccc(-c2ccccc2F)cc1)Nc1ccc(O)cc1`, the residual activity was found to be 98% in test [1]; 75% in test [2]; 89% in test [3]; 85% in [4]; 102% in test [5]; 82% in test [6]. Further, the residual activity in [7] came to 91%; in test [8] it was 89%; in test [9] it was 107%; in [10], 136%; in test [17], 108%; in test [18] it was 105%. The residual activity in [11] worked out at 110%; in test [12], 104%; in test [13], 110%; in [14], 100%; in test [15], 105%; in [16], 94%. Besides, the residual activity in test [19] amounted to 80%; in [20], 107%.
